Experimental findings from PubChem BioAssay are described below.

Assay [1] can be described thus: yeast TOR pathway RPL19A-GFP modulators, primary screen, cell-based, S. cerevisiae, multiplex flow cytometry (AID 1862; in the data active = percent of DMSO control GFP below about 86%;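 also: lower values mimic rapamycin by blocking the RPL19A rise seen in DMSO cells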). The settings on record: S. cerevisiae RPL19A-GFP strain, flow cytometry fluorescence, 3 h; at 10 µM; stronger effect = lower value. On the technique in general: A flow cytometer gives signals particle by particle.
Assay [2] in a line: modulators of MEP2-GFP levels in yeast, primary screen, S. cerevisiae, multiplex flow cytometry (AID 1867;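 active = GFP response, as percent of the DMSO control, above the screen-wide mean plus 3 SD, about 139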;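 also: median GFP channel fluorescence of barcode-gated MEP2-GFP cells measured by flow cytometry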). The settings on record: S. cerevisiae MEP2-GFP strain, 3 h, at 10 µM, stronger effect = higher value, 100% means same as DMSO wells.
Assay [3] is described as follows: modulators of CIT2-GFP expression in yeast, primary screen, S. cerevisiae, GFP fusion, multiplex flow cytometry (AID 1870;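 active = percent response above a set limit, the screen-wide mean plus 3 SD, cut at about 130% in these data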;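 also: barcoded CIT2-GFP strain pooled with four other GFP strains with rapamycin as positive control; median GFP fluorescence per well over plate mean of DMSO wells so 100% = DMSO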). The note with it: 3 h, at 10 µM, stronger effect = higher value.
Assay [4] is described as follows: modulators of LAP4-GFP expression in yeast, primary screen, S. cerevisiae, multiplex flow cytometry (AID 1873;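 active = GFP signal, as percent of the solvent control, above the screen mean plus 3 SD, about 149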). The settings on record: 3 h, at 10 µM, stronger effect = higher value.
The nature of assay [5]: modulators of AGP1-GFP expression in yeast TOR pathway, primary screen, cell-based, multiplex flow cytometry, S. cerevisiae (AID 1887;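 active = GFP signal above the screen-wide mean plus 3 SD, that is over about 124.5% of the solvent control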;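 also: AGP1-GFP fusion strain of S. cerevisiae within a five-strain barcoded multiplex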). The note with it: 3 h, at 10 µM, stronger effect = higher value.
The nature of assay [6]: inhibitors of CD8+ T cell-vesicle binding, pilot screen, LFA-1/ICAM-1 modulator project, MLPCN validation set, flow cytometry (AID 2523;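 active = response below a set limit, under 55% cells CD8-positive and vesicle-bound, and CD8 cells' 90th-percentile brightness under 279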;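 as to vesicle binding response: mean PE anti-B7-1 fluorescence of CD8+ cells relative to row control; 100% = QL9-loaded vesicles with DMSO vehicle in the same plate row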). The settings on record: 2C mouse CD8+ T cells, at 7 µM, stronger effect = lower value; double positive events: measured here: CD8+/vesicle+ event percentage.
Assay [7] deals with Integrin beta-1 (Homo sapiens) + Integrin alpha-4 (Homo sapiens) (UniProt P13612+P05556). Nature of the assay: inhibition of HUTS-21 binding to VLA-4, pilot screen, VLA-4 allosteric modulator project, U937 cells, HUTS-21 mAb, flow cytometry, validation set (AID 2674;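 active = inhibition above 50%, about 3 SD of the validation set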;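 also: antibody binding induced by the VLA-4 ligand LDV present at three times its Kd; 0% = LDV ligand with antibody and no compound and 100% = antibody without LDV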). The note with it: HUTS-21 LIBS mAb binding, at 6.7 µM, stronger effect = higher value, binding induced by LDV ligand.
Chain of Integrin beta-1 (Homo sapiens) + Integrin alpha-4 (Homo sapiens) (P05556 whole entry, looked up): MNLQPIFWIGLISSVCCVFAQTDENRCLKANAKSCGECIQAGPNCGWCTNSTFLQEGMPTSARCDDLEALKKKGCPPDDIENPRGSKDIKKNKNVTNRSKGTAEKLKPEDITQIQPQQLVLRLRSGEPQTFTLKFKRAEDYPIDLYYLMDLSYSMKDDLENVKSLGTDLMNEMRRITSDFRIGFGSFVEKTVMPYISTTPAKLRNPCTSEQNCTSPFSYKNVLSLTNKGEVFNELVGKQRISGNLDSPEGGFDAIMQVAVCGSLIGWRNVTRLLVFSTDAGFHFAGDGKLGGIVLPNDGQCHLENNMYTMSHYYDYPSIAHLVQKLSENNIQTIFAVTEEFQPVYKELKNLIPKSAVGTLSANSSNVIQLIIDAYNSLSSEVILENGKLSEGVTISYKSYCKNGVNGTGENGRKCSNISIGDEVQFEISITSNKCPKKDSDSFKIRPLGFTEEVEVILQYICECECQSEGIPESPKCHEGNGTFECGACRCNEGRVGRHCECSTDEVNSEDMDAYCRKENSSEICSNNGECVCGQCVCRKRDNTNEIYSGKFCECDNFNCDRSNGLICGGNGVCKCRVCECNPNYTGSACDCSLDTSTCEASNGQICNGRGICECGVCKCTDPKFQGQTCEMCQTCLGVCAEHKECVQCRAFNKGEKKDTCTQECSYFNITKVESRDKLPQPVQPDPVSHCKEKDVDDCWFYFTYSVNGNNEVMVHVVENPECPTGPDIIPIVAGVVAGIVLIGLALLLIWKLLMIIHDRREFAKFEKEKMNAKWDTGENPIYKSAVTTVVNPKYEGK
Chain of Integrin beta-1 (Homo sapiens) + Integrin alpha-4 (Homo sapiens) (P13612 whole entry, looked up): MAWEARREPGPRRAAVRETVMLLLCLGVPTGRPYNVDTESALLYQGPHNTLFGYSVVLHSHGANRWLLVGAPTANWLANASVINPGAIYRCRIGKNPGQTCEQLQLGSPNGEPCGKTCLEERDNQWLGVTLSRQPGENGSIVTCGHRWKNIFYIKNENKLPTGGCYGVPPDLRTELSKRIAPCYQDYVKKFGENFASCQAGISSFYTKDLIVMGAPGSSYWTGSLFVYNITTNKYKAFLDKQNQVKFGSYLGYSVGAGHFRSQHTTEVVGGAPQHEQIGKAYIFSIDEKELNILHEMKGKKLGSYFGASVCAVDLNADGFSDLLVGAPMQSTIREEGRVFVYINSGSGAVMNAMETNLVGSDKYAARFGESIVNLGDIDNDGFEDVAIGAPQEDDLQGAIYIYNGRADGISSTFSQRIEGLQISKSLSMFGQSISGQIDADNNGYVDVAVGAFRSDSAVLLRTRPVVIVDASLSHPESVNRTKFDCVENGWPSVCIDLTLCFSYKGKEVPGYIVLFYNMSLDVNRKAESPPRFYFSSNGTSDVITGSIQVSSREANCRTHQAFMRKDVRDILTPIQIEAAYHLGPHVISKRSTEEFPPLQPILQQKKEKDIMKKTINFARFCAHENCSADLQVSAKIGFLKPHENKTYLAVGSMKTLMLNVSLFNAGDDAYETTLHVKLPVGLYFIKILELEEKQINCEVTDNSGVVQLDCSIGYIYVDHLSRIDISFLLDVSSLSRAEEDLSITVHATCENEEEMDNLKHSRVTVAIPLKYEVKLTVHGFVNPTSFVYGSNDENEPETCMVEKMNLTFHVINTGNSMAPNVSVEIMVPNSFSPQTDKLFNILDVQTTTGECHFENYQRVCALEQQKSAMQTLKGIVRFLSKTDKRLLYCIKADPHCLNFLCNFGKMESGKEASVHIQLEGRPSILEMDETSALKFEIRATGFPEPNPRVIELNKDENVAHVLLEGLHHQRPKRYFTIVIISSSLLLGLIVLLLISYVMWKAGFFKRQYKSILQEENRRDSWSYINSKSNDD
Assay [8] in a line: superoxide lowering in aged yeast cells, pilot screen, validation compound set (AID 2706;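 active = superoxide response below 65% of plate, a cut near 3 SD across the whole screen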;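 also: yeast exposed to compound for one week at 30 degrees C before staining; 100% = mean of all compound wells on the same plate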). The note with it: S. cerevisiae aging, superoxide DHE fluorescence; at 10 µM; stronger effect = lower value.
Assay [9] addresses Beta-adrenergic receptor kinase 1 (Homo sapiens) (UniProt P25098). Nature of the assay: GRK2 binders displacing RNA aptamer, biochemical, validation, human GRK2, bead flow cytometry (AID 488806;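 active = aptamer binding inhibition above 30%, about 3 SD of noise from non-fluorescent compounds; inactive = inhibition at or below 30%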). The note with it: bead-bound GRK2, FAM-aptamer displacement, at 10 µM, stronger effect = higher value.
Assay [10] addresses Beta-2 adrenergic receptor (Homo sapiens) (UniProt P07550). Nature of the assay: beta2AR agonists driving receptor internalization, pilot screen, cell-based, FAP fluorogen, flow cytometry, validation set (AID 504459;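 active = percent response above 42, roughly 3 SD of non-fluorescent test compounds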;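 also: agonist-driven loss of surface beta2AR via internalization measured by FAP dye flow cytometry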). The settings on record: Am2.2-beta2AR cells, FAP surface receptor flow cytometry; at 10 µM; stronger effect = higher value.
Assay [11] concerns the target AP-2 complex subunit beta (Homo sapiens) (UniProt P63010). Nature of the assay: inhibitors of arrestin peptide binding to AP2, pilot screen, biochemical, validation set, GST-AP2 beads, flow cytometry (AID 504541;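 active = inhibition above 54%, about 3 SD of non-fluorescent compounds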;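 also: AP2 carries R879A mutation and is captured from E. coli lysate; bead-bound FITC arrestin peptide fluorescence measuring arrestin peptide binding to AP2; 0% = DMSO wells and 100% = excess unlabeled arrestin peptide control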). The settings on record: FITC arrestin peptide, at 10 µM, stronger effect = higher value, AP2 beta2 appendage fragment, R879A mutant.
Assay [12] can be described thus: yeast V-ATPase proton transport modulators, S. cerevisiae, pHLuorin, HTS validation (AID 504600; in the data active = response above about 15%;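 also: plate controls were DMSO for no effect and reference compound for full effect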). The note with it: S. cerevisiae pHLuorin cytosolic pH, at 10 µM, stronger effect = higher value.
The subject of assay [13] is anti-desmoglein-3 scFv antibody binding to human DSG3. The assay can be described thus: inhibitors of anti-DSG3 scFv binding to DSG3, pilot screen, biochemical, validation compound set, bead-based, flow cytometry (AID 588368;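 active = binding below the plate cutoff, the plate median minus 3 SD, with a reading above zero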;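 also: signal is the median channel fluorescence of bead-bound GFP antibody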). The note with it: Protein G beads, DSG3-Fc, scFv-GFP binding, at 10 µM, stronger effect = lower value.
A short description of assay [14]: inhibitors of fungal efflux pumps CDR1, CDR2, MDR1, pilot screen, validation compound set, multiplex, phenotypic (AID 588506;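 active = efflux inhibition above 0.42, the validation set average plus 4 SD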;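 also: Nile Red retained in cells so higher fluorescence means more efflux inhibition; 0 = negative control wells and 1 = enniatin B 25 µM full block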). The settings on record: S. cerevisiae pump-expressing triplex, Nile Red efflux flow cytometry; at 10 µM; stronger effect = higher value; the pumps come from Candida albicans.
The target in assay [15] is ATP-binding cassette sub-family B member 6 (Homo sapiens) (UniProt Q9NP58). Nature of the assay: ABCB6 transporter inhibitors, pilot screen, K562-ABCB6 cells, flow cytometry, validation set (AID 588550).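 Also: 0% = DMSO wells and 100% = benzethonium chloride 70 µM positive control.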 The note with it: K562-ABCB6 porphyrin accumulation, 1 h, at 10 µM, stronger effect = higher value.
Chain of ATP-binding cassette sub-family B member 6 (Homo sapiens) (Q9NP58 whole entry, looked up): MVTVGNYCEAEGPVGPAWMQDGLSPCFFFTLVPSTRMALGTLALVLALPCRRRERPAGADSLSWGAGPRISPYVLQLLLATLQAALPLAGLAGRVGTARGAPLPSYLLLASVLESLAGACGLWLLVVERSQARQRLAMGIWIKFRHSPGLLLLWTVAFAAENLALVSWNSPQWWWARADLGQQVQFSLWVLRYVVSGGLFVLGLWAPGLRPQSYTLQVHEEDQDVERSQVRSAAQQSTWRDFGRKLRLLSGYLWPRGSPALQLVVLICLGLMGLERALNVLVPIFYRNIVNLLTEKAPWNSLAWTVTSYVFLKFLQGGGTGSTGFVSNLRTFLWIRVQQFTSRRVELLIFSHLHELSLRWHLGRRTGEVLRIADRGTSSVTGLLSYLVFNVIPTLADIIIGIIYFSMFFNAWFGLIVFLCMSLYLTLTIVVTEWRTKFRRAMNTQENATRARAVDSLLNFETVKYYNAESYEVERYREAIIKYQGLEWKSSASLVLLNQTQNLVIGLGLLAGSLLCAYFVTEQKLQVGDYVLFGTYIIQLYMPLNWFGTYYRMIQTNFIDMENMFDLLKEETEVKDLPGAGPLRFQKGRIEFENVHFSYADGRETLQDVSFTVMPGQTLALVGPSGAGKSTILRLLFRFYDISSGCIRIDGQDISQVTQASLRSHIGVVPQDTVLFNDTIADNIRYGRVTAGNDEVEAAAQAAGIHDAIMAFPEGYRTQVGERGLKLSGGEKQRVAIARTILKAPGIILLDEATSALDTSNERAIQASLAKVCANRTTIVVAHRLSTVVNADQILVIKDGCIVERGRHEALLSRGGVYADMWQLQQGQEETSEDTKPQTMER
A short description of assay [16]: promoters of myeloid differentiation in arrested cells, primary screen, cell-based, GFP/MAC1 double positive, flow cytometry, validation set (AID 588685;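 active = differentiation response of at least 50%, scaled between solvent and reference control, from cells with both markers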;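 also: compound exposure lasts four days before antibody staining and flow analysis; 0% = DMSO wells and 100% = 5 µM fulvestrant positive control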). The note with it: ER-HoxA9 marrow cells, stronger effect = higher value, normalized: vehicle 0, fulvestrant 100.

Molecules are shown by their SMILES. Results filed as inconclusive are left out. Activity calls are given as the source filed them.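 The calls were made as follows, unless noted: active = inhibition above the screen-wide mean plus 3 SD, about 51%; inactive = the rest.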

Chain of Beta-adrenergic receptor kinase 1 (Homo sapiens) (P25098 whole entry, looked up): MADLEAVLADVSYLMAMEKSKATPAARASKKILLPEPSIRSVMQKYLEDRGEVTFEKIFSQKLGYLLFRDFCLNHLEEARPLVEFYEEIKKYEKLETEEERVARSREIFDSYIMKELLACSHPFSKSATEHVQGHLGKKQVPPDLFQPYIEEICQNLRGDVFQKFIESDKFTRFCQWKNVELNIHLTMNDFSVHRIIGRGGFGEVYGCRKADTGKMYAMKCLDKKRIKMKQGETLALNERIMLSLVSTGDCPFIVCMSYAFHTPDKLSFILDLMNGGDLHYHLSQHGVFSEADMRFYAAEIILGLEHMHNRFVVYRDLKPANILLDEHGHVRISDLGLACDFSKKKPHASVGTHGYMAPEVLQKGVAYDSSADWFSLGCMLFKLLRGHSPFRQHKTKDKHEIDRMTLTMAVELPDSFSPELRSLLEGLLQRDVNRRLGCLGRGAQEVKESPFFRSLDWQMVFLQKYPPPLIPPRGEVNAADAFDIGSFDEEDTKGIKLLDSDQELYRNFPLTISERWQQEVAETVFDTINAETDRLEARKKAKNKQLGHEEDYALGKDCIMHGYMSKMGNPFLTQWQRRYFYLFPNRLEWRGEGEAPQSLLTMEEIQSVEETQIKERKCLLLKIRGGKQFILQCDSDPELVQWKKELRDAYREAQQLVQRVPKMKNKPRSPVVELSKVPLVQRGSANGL
Chain of AP-2 complex subunit beta (Homo sapiens) (P63010 whole entry, looked up, the tested form may be a part, one chain of several): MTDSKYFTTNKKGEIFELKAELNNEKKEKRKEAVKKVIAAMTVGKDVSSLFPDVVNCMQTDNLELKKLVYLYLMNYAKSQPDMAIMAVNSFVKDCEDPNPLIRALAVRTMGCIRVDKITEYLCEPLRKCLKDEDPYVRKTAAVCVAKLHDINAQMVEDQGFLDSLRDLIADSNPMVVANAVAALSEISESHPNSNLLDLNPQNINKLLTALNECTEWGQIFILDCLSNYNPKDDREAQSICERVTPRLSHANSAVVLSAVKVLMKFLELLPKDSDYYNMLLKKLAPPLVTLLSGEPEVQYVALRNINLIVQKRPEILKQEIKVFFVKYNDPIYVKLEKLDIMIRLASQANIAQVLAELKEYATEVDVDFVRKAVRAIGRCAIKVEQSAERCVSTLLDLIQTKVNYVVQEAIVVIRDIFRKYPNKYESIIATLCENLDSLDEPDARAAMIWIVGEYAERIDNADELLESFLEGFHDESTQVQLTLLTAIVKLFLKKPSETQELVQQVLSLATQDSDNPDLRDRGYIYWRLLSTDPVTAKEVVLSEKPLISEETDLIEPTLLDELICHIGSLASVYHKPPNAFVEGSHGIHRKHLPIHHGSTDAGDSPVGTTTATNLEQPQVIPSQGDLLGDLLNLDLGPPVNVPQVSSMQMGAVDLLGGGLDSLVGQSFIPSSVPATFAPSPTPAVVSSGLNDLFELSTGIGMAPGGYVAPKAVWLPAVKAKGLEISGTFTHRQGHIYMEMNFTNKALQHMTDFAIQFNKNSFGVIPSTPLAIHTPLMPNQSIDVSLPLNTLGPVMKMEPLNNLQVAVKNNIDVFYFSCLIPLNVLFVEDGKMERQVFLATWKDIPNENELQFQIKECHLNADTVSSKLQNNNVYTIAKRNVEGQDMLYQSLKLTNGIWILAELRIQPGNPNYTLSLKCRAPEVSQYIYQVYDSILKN
Chain of Beta-2 adrenergic receptor (Homo sapiens) (P07550 whole entry, looked up): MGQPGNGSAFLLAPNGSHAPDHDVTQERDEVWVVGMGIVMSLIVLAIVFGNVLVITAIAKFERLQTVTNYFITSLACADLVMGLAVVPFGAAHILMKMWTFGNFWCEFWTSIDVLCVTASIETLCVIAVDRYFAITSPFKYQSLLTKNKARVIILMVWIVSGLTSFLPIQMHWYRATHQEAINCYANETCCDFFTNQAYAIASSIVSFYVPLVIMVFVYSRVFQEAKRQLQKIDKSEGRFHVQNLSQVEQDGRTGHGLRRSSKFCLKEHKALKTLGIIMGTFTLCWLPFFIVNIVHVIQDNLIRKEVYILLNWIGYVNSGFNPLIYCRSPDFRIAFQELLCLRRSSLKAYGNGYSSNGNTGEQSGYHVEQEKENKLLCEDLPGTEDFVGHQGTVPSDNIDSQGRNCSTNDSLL

In general, inhibition refers to the relative decrease from the control value, in per cent. Consider `O=C(Oc1ccccc1)Oc1ccc2c(c1)oc(=O)c1ccccc12`, for which the percent of DMSO control GFP in assay [1] is 96.3% (inactive). Moreover, the GFP response vs DMSO in assay [2] was 126% (inactive); in [4], 90.2% (inactive). In [3], the percent response of DMSO control is 106% (inactive). For the same compound, in assay [5], the GFP response, % of DMSO was 102% (inactive). The compound also displayed a double positive events in assay [6] of 60.1%. In addition, in assay [6], the vesicle binding response is 230% (inactive). Besides, the inhibition in assay [7] is -6.15% (inactive); in assay [11], 4.7% (inactive); in [15], 4% (inactive). For the same compound, the superoxide response (% of plate) in assay [8] was 78.2% (inactive). The aptamer binding inhibition in assay [9] was 2% (inactive). In addition, the response was 4.41% (inactive) in [10] and 0.05% (inactive) in assay [12]. Besides, the binding (% of control) in assay [13] is 94.7% (inactive). Moreover, the efflux inhibition (fraction of control) in assay [14] is 0.34 (inactive). The differentiation response in assay [16] was 8.19% (inactive).

Take `Cc1[nH]nc(-c2ccc(O)cc2O)c1Oc1ccccc1`: the percent of DMSO control GFP in [1] is 106% (inactive). The GFP response vs DMSO in [2] was 100% (inactive); in assay [4], 93.3% (inactive). In addition, the percent response of DMSO control in assay [3] is 114% (inactive). The GFP response, % of DMSO in assay [5] was 103% (inactive). Further, the double positive events in assay [6] was 61.9%. In addition, the vesicle binding response in [6] is 53.1% (inactive). Also, the inhibition is 4.73% (inactive) in [7], -10.9% (inactive) in assay [11] and 3% (inactive) in assay [15]. In assay [8], the superoxide response (% of plate) was 95.8% (inactive). The aptamer binding inhibition in assay [9] was 1% (inactive). For the same compound, the response is -4.61% (inactive) in assay [10] and -4.45% (inactive) in assay [12]. Further, the binding (% of control) in assay [13] was 96.3% (inactive). In addition, the efflux inhibition (fraction of control) in assay [14] was -0.32 (inactive). Further, in assay [16], the differentiation response was 8.06% (inactive).

In the case of `COc1ccc(C2OC[C@H]3O[C@H](O)[C@H](NC(C)=O)[C@@H](O)[C@@H]3O2)cc1` (stereo not given in full), in assay [1], the percent of DMSO control GFP was 99.8% (inactive). The GFP response vs DMSO is 106% (inactive) in assay [2] and 95.9% (inactive) in assay [4]. In assay [3], the percent response of DMSO control was 97.6% (inactive). In addition, the GFP response, % of DMSO in assay [5] is 97.5% (inactive). The same compound had a double positive events in assay [6] of 76.5%. Further, the vesicle binding response in assay [6] is 135% (inactive). Also, the inhibition in assay [7] is 6.95% (inactive); in [11], 6.9% (inactive); in [15] it was 12% (inactive). The superoxide response (% of plate) in assay [8] was 98.6% (inactive). Further, the aptamer binding inhibition in assay [9] was 0% (inactive). Also, the response is 8.93% (inactive) in assay [10] and 4.88% (inactive) in assay [12]. Moreover, the binding (% of control) in assay [13] is 95.3% (inactive). The efflux inhibition (fraction of control) in assay [14] is -0.04 (inactive). Further, in [16], the differentiation response is -4.57% (inactive).

For the compound `COc1ccccc1/C=C/C(=O)OCCN1CCOCC1`, the percent of DMSO control GFP in assay [1] is 99.8% (inactive). Besides, the GFP response vs DMSO in assay [2] was 119% (inactive); in assay [4], 79.8% (inactive). Moreover, the percent response of DMSO control in [3] is 114% (inactive). The GFP response, % of DMSO in assay [5] was 103% (inactive). The compound further came in with a double positive events in [6] of 56.7%. Further, the vesicle binding response in [6] is 229% (inactive). Further, the inhibition in assay [7] was -8.09% (inactive); in assay [11] it was 0.96% (inactive); in [15] it was -9% (inactive). Further, in assay [8], the superoxide response (% of plate) was 126% (inactive). In addition, the aptamer binding inhibition in [9] was -4% (inactive). For the same compound, the response was -13.3% (inactive) in [10] and -0.97% (inactive) in assay [12]. The binding (% of control) in assay [13] was 106% (inactive). Further, the efflux inhibition (fraction of control) in [14] was 0.27 (inactive). The differentiation response in assay [16] was -4.91% (inactive).

In the case of `CC1CCc2cc(F)cc3c(=O)c(C(=O)O)cn1c23` (stereo not given), the percent of DMSO control GFP in assay [1] was 99% (inactive). Further, the GFP response vs DMSO was 111% (inactive) in assay [2] and 101% (inactive) in assay [4]. In addition, the percent response of DMSO control in [3] is 95.4% (inactive). In addition, the GFP response, % of DMSO in [5] was 96.5% (inactive). Besides, the double positive events in assay [6] amounted to 62.3%. In addition, in [6], the vesicle binding response is 204% (inactive). In addition, the inhibition in assay [7] is -37.8% (inactive); in [11], 10.9% (inactive); in assay [15], -15% (inactive). The superoxide response (% of plate) in [8] was 101% (inactive). For the same compound, the aptamer binding inhibition in assay [9] is 0% (inactive). For the same compound, the response in [10] was -2.58% (inactive); in assay [12], -2.27% (inactive). Further, the binding (% of control) in assay [13] was 94% (inactive). The efflux inhibition (fraction of control) in assay [14] is -0.04 (inactive). In addition, the differentiation response in assay [16] is -6.6% (inactive).
